# A selection follows.
# aSyn 5UTR act: Activators via SNCA 5'UTR binding, MLPCN; alpha-synuclein 5'UTR reporter, activators screen; activity score, % (tested at 7.5 µM), hits read low; 300,000 tested, 7.1% active; AID 1814, 2009; in the data active = activity score below about -60%
# * hit, by the source's call.
SMILES,aSyn 5UTR act
Cc1ccc(NC(=O)OCc2cccs2)cc1,-190.6*
Clc1ccc(/C=N/Nc2nc(Cl)nc3ccccc23)cc1,-172.2*
O=C1N=C(N2CCCCC2)S/C1=C\c1ccc(Cl)cc1,-149.5*
Clc1ccc2nc(COc3ccccc3)[nH]c2c1,-150.7*
CC(=O)c1cnc2nc(SCc3ccccc3C)nn2c1C,-75.1*
Cc1ccccc1OCc1nc(-c2ccccc2)no1,-178.5*
COc1ccccc1Nc1nc2ccccc2[nH]1,-119.7*
CCCCc1nc2cc(C(=O)NC(C)c3cnn(C)c3)ccc2o1 (stereo not drawn),-77.4*
Cc1ccc(NC(=S)/C(=C(\[O-])c2ccc(F)cc2)[n+]2ccccc2)cc1,-90.4*
COC(=O)C1=C(C)NC(C)=C(C(=O)OC)C1c1ccc(-c2cccc(Cl)c2Cl)o1,-72.3*
c1ccc(-n2ncc3c2ncn2nc(-c4ccco4)nc32)cc1,-131.1*
Fc1ccc(CSc2nnc(-c3cccs3)o2)cc1,-88.3*
O=C(O)CCCN1C(=O)/C(=C\C(Cl)=C\c2ccccc2)SC1=S,-224.7*
CC(C)c1ccc(N(CC(=O)NCCSC(C)(C)C)S(C)(=O)=O)cc1,-83.5*
Oc1ccccc1/C=N/Nc1nccnc1Cl,88.4
CCCCOc1ccc(-c2nc(SCC(N)=O)n[nH]2)cc1,-114.2*
COc1ccc(C(=O)Nc2nccs2)cc1[N+](=O)[O-],-73.6*
NC(=O)c1ccccc1Nc1nc2nc3ccccc3c(=O)n2cc1Br,-82.7*
C/C(=N\O)c1ccc2c3c([nH]c2c1)CCCC3,-79.8*
Nn1c(SCc2ccccc2F)nnc1-c1ccccn1,-124.8*
COc1cc(/C=N/NC(=O)c2ccoc2C)ccc1O,-67.1*
CCC(=O)c1ccc(N2CCC(C)CC2)c(F)c1,-99.2*
COc1ccc2nc(N3CCOCC3)cc(C)c2c1,-78.9*
CC(=O)c1ccc(NC(=O)CSc2nc(=O)cc(N)n2-c2ccccc2)cc1,-142.5*
Cc1ccc(C(=O)/C=C/c2ccc3c(c2)OCCO3)c(O)c1,-181.1*
SMILES,aSyn 5UTR act
CCOc1ccc2c(c1)OC(c1ccc(C)cc1)(C(F)(F)F)NC2=O (stereo not drawn),95.8
CO/N=C/C(C#N)=C/c1ccc(OC)cc1,-81.1*
CCOc1ccc2nc(S(N)(=O)=O)sc2c1,-176.5*
O=C(Nc1cccc(C(F)(F)F)c1)Oc1ccc(Cl)c2cccnc12,75.1
COc1ccc(-c2noc(Cc3cccs3)n2)cc1,-188.5*
C/C(=N\NC(=O)c1c(Cl)cnn1C)c1ccc(NC(=O)c2ccc(Br)o2)cc1,-116.3*
Cc1ccc(S(=O)(=O)Nc2cc(Cl)c(O)c3ncccc23)cc1,77.2
COc1ccc(C2=NN(S(C)(=O)=O)C(c3ccc4nccnc4c3)C2)cc1 (stereo not drawn),-150.5*
CC(C)CNC(=O)c1coc(=O)c(Br)c1,-87.3*
Cc1ccc(N=Nc2c(O)[nH]c3ccc(F)cc23)cc1,-136.5*
Brc1c(CSc2nc3ccccc3s2)nc2ncccn12,-109.6*
CC(C)(C)Cc1nnc(NC(=O)c2ccc3c(c2)OCO3)s1,-112.0*
O=C(Nc1ccc(N2CCOCC2)cc1)c1cc2c(s1)CCCC2,-68.9*
Cc1cc(=O)oc2cc(NC(=O)c3ccccc3Cl)ccc12,-201.3*
N#CCC(=O)N/N=C/c1cn(Cc2ccc(Cl)c(Cl)c2)c2ccccc12,61.2
COC(=O)c1ccccc1NC(=O)CC(=O)Nc1ccccc1C(=O)OC,-63.5*
Cc1ccc(NC(=S)NCCC2=CCCCC2)cc1,-136.8*
COc1cccc2sc(N(CCCN(C)C)C(=O)c3ccc(S(=O)(=O)N4CCc5ccccc5C4)cc3)nc12,94.2
Cc1ccc(C(=O)Nc2ccccc2C(=O)NC(C(=O)O)C(C)C)cc1 (stereo not drawn),-68.5*
COc1cc(SC)ccc1C(=O)Nc1ncc(C)s1,98.1
Cn1cc(/C=C(\C#N)C(=O)Nc2ccccc2O)c2ccccc21,-118.4*
COc1ccc2nc(NC(=O)c3ccc(F)cc3)sc2c1,-155.6*
COc1nc(-c2ccccc2)ccc1-c1noc(C)n1,-111.7*
Cc1ccc(C)c(NC(=O)CSc2nccn2Cc2ccco2)c1,-77.5*
C/C(=N\Nc1ccccn1)c1cccs1,-147.9*
SMILES,aSyn 5UTR act
O=C(Nc1ccc([N+](=O)[O-])cc1)N1CCc2ccccc2C1,-106.0*
O=C(Nc1nc2ccccc2s1)c1ccc(F)cc1,-89.4*
O=C(Nc1ccc(Cl)cc1)c1cccs1,-146.4*
O=c1c(Cl)c(O)c2cccc3c4ccccc4n1c23,-64.3*
O=C(Nc1cc(-c2nc3ccccc3s2)ccc1Cl)c1ccc2c(c1)OCO2,-70.4*
O=[N+]([O-])c1cccc(-c2nc(-c3ccncc3)no2)c1,-88.7*
CCCc1cc(C(=O)NCc2cccs2)no1,-140.7*
c1ccc(CNc2c3ccccc3nc3ccccc23)cc1,-332.2*
O=C(Nc1nnc(C2CC2)s1)c1cc(-c2ccccc2)nn1-c1ccccc1,-94.5*
O=c1c2sc(-c3ccccc3)cc2nc2n1CCC2,82.4
O=C(Nc1nc2ccccc2[nH]1)c1cccs1,-91.5*
O=C(Nc1ccc(Br)cc1)N1CCCCCC1,-144.3*
O=C(NCc1ccccc1)c1ccc(-c2ccccc2F)o1,-155.1*
COc1ccc(NC(=O)c2cc3sccc3n2Cc2ccc(F)cc2)cc1OC,-75.8*
Cc1nc(NC(=O)c2ccc(F)cc2)sc1C(=O)Nc1ccc2c(c1)CCC2,-98.5*
CCCCCOc1ccc(Cl)cc1CN1CCOCC1,-77.5*
CCOC(=O)C1(Cc2cccc(OC)c2)CCN(Cc2cccc(OCC)c2O)CC1,-68.9*
CCc1ccc2nc(N3CCN(C(=O)C(C)(C)C)CC3)sc2c1,-97.8*
O=C(c1ccco1)n1c(=S)nc2ccccn21,-172.0*
O=C1/C(=C\Nc2ccc(Cl)cc2)CCN1c1ncccn1,-158.2*
Cc1ccc(-n2sc3ccccc3c2=O)cc1,-121.2*
O=C(Oc1c(CN2CCOCC2)cc(Cl)c2cccnc12)c1ccccc1F,105.8
Cc1ccc(C(C)C)c(OCc2nc(-c3nonc3N)no2)c1,-92.2*
Cc1ccc(NC(=O)C2CC3CCC2C3)c(Br)c1 (stereo not drawn),-110.2*
COc1cccc2cc(C(=O)OCC(=O)NCc3ccc4c(c3)OCO4)c(=O)oc12,-91.5*
SMILES,aSyn 5UTR act
COc1ccc(NC(=O)CN2CCCCC2)c([N+](=O)[O-])c1,-98.0*
O=C1NC(=S)S/C1=C\c1coc2ccccc2c1=O,-85.4*
COc1ncccc1-c1nnn(-c2ccccc2)n1,-155.7*
N#C/C(=C\c1ccc(O)cc1)c1nc2ccccc2o1,-119.6*
C=CCSc1ncc(C(=O)OCC)c(N)n1,-101.4*
O=C(Nc1ccccc1Cl)c1ccc(-c2ccccn2)s1,-119.6*
C=CCNc1nc(-c2ccc(OC)cc2OC)cs1,-320.6*
COc1ccc(-c2oc3ccc(N4CCOCC4)cc3c2C#CC2(O)CCCCC2)cc1,-117.8*
Nc1c(C(=O)Nc2ccc(F)cc2)sc(=S)n1-c1ccccc1F,-84.1*
COc1cc(OC)cc(C(=O)Nc2ccc(-n3cnnn3)c(C)c2)c1,-93.2*
Cc1nn2cc(-c3ccc(Cl)cc3)cnc2c1Cl,-144.4*

# Screening data from PubChem.
